Source: PubChem (National Center for Advancing Translational Sciences (NCATS))
SARS PLpro yeast = blocks SARS-CoV papain-like protease in a yeast assay; S. cerevisiae expressing SARS-CoV PLpro, growth rescue; Potency, µM (doses to about 32.9 µM), without a hit: at the highest dose activity, positive = growth rescue, most hits filed as activators; hit rate 0.19% among 330,000; calls by dose curve; note: potency is the fitted concentration of half-maximal effect; 0% is about no effect; nearly all actives have a fitted effect of over 55% in size
AMA1-RON2 inh = AMA1-RON2 (P. falciparum) interaction inhibition | AlphaScreen AMA1-biotinylated RON2 peptide binding | Potency, µM (doses to about 58.2 µM), for the others: top-dose activity change, negative = inhibition, actives largely listed as inhibitors | hit rate 0.2% among 360,000;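 note: potency is the fitted concentration of half-maximal effect; 0% = vehicle wells and -100% = peptide control; nearly all actives have a fitted effect of over 45% in size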
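AMA1 (3D7) with his tag at 25 nM final met compounds first, then biotinylated RON2 peptide at 25 nM; detection used donor plus acceptor beads, 10 µg/mL apiece, read by AlphaScreen after 30 min at room temperature.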
AmpC detergent = AmpC beta-lactamase inhibition with detergent present | P00811 | AmpC hydrolysis of nitrocefin, absorbance 480 nm, 0.01% Triton | Potency, µM (titrated, usually from 114 µM), without a hit: top-dose activity change, negative = inhibition, most hits filed as inhibitors | hit rate 0.041% among 370,000;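 note: potency is the fitted concentration of half-maximal effect; 0% = no-compound wells and -100% = no-enzyme wells; nearly all actives have a fitted effect of over 25% in size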
Target sequence (P00811 whole entry, looked up): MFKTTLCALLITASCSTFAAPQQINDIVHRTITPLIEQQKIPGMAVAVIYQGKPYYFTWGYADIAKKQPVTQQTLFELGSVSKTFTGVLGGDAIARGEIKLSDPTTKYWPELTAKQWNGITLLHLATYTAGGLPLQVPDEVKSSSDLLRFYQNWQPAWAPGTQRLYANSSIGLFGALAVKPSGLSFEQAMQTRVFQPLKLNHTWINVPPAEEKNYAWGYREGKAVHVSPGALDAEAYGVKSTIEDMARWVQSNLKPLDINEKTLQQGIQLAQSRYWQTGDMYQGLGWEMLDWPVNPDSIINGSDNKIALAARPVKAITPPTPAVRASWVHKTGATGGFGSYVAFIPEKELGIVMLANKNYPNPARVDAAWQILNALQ
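20 mM phosphate pH 7.0 + 0.01% (detergent screen) or 0.0001% Triton X-100; 5.3 nM AmpC reagent; cpd preinc 15 min RT; nitrocefin (800 uM stock) to start; A480 q20 s × 4 min; Activity was normalised to no-enzyme and no-compound control wells.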
AmpC no deterg = inhibitors of E. coli AmpC beta-lactamase without detergent. AmpC nitrocefin hydrolysis, absorbance 480 nm, 0.0001% Triton. Potency, µM (series often up to 57.1 µM), inactives show at the highest dose activity change, negative = inhibition, most hits filed as inhibitors. hit rate 0.52% among 330,000. AID 485341;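 note: potency is the fitted concentration of half-maximal effect; plate controls were no compound for no effect and no enzyme for full effect; nearly all actives have a fitted effect of over 20% in size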
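AmpC (5.3 nM in the dispensed reagent) in 20 mM phosphate pH 7.0 with 0.01% (detergent screen) or 0.0001% Triton X-100 was preincubated with compounds for 15 min at room temperature. Nitrocefin was then added from an 800 uM solution, and hydrolysis was followed at 480 nm.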
Shiga toxin inh = Shiga toxin inhibition; Vero cells, Shiga toxin protein synthesis inhibition reporter; inhibition, % at 38.7 µM; hit rate 9.2% among 290,000; in the data active = inhibition mostly above about 28%, no sharp cut-off; inactive = mostly below about 43%; note: 0% is about no effect
CHX counter = affects cycloheximide protein synthesis inhibition readout, counter-screen | cell reporter, cycloheximide protein synthesis inhibition counterscreen | max response, % | hit rate 12% among 300,000; in the data active = max response mostly above about 13%, no sharp cut-off; inactive = mostly below about 14%; note: read at 38.3 µM for the half of the compounds with a filed dose; 0% is about no effect
The depositor's hits bear a star; u = inconclusive; x = no result shown; + = active, no number; [ ] = remark or other dose. The full list was thinned out, with hits kept by preference. Unless noted, calls come from the whole dose curve; as a rule, active = well fitted curve in the direction sought with a large enough effect; inconclusive = small, poorly fitted or top-dose-only effect, or another doubt; inactive = no such curve, though single readings can be large; an effect the other way counts as inactive or inconclusive.

SMILES	SARS PLpro yeast	AMA1-RON2 inh	AmpC detergent	AmpC no deterg	Shiga toxin inh	CHX counter
O=C(NCC1CCCO1)c1csc(Nc2cccc3ccccc23)n1 (centres undefined)	1%	-7%	0%	-17%	77*	41*
Cc1nc(Cl)sc1C(=O)Nc1ccccc1Cl	0%	2%	3%	-18%	-8	12
CCN(CC)c1ccc(/C=C2/C(=O)ON=C2C)cc1	0%	-20%	-13%	-22%	-3	13
O=C(O)c1cccc(N/N=C/c2cc(Br)cc(Br)c2O)c1	-70%	-7%	-6%	-14%	126*	51*
Cc1sc(NC(=S)NC(=O)c2ccco2)c(C#N)c1C	-2%	60%	7%	-27%	27	15*
CCc1cccc(N2C(=O)CS(=O)(=O)C23C(=O)N(Cc2ccc(F)cc2)c2ccc(C)cc23)c1 (centres undefined)	x	x	20%	x	x	x
O=C(c1ccco1)c1cn(Cc2ccccc2)c2ccccc12	-24%	-4%	4%	-20%	77*	38*
CCOc1ccc(-c2c(C(=O)N/N=C/c3cccc(Br)c3)nnn2-c2nonc2N)cc1	-3%	41%	1%	16µM*	2	1
CCOC(=O)/C(Sc1nc(-c2ccccc2)cc(-c2ccccc2)c1C#N)=C(\C)O	-1%	17%	0%	-33%	-6	-5
CCOc1ccc(-c2ccc(SCC(=O)N3CCN(c4ccccc4)CC3)nn2)cc1	19%	x	-7%	-21%	3	3
O=C(Nc1cccc(-c2cn3ccccc3n2)c1)c1cccs1	-16%	-5%	1%	-32%	61*	34*
COc1ccc(O)c(/C=C2/SC(=S)N(Cc3ccccc3)C2=O)c1	0%	4%	10%	-40%	12	4
COc1cc(/C=N/NC(=O)c2ccccn2)ccc1OC(=O)c1ccccc1Br	-3%	32%	u	58%	71*	43*
CCOC(=O)C1=C(C)NC(=S)NC1c1ccc(OC(=O)c2ccco2)cc1 (centres undefined)	-10%	36%	3%	-29%	14	0
Cc1ccc(NC(=O)c2ccc(Br)o2)c([N+](=O)[O-])c1	x	-6%	x	x	x	x
Cc1ccc(/C=C2/SC(=S)N(CCC(=O)N3CCOCC3)C2=O)cc1	1%	-2%	-10%	-5%	23	16*
CC(=O)Nc1ccc2c(c1)NC(=O)CC2	1%	8%	-2%	-6%	3	-2
CCOC(=O)c1c(S(=O)(=O)Nc2cccc(-c3ccno3)c2)c(C)n(C)c1C	0%	-9%	-12%	-5%	-5	1
CCNS(=O)(=O)c1ccc2nc(NC(=O)c3cccnc3)sc2c1	2%	-1%	u	-12%	84*	33*
CC(=O)c1ccc(N(C(=O)c2ccco2)C(C(=O)NC2CCCC2)c2cccs2)cc1 (centres undefined)	1%	-18%	-8%	7%	26	29*
Cc1cc(-c2ccc(Br)cc2)n[nH]1	-2%	-1%	-6%	-37%	82*	31*
O=C(CN1CCN(C(=O)c2ccccc2)CC1)Nc1ncc(Br)cc1Br	-4%	7%	0%	14%	7	-1
O=C(Nc1cccnc1)c1cc(-c2ccc(Cl)cc2Cl)on1	-5%	3%	3%	-34%	63*	28*
CC(=O)c1ccc(N2CCc3ccccc3C2)c([N+](=O)[O-])c1	-1%	-15%	-14%	-7%	76*	30*
Cc1ccc(C)c(S(=O)(=O)NC(C)C(=O)Nc2ccc(-c3nc4ccccc4s3)cc2)c1 (centres undefined)	-14%	7%	4%	-18%	83*	53*
SMILES	SARS PLpro yeast	AMA1-RON2 inh	AmpC detergent	AmpC no deterg	Shiga toxin inh	CHX counter
CC(=O)Nc1ccc(/C=C/c2noc(-c3ccccc3O)n2)cc1	-1%	1%	2%	-4%	54*	21
O=C(COc1ccccc1[N+](=O)[O-])Nc1cccc(-c2nc3ccccc3s2)c1	x	x	24%	x	x	x
O=C(c1ccc(Cl)c(S(=O)(=O)N2CCOCC2)c1)N1CCCC1	2%	25%	-7%	-15%	-4	-6
O=C(Nc1ccc2c(c1)OCO2)c1ccc(Br)c(S(=O)(=O)N2CCCC2)c1	-2%	4%	-14%	-34%	61*	28*
Cc1cc(C)cc(NC(=O)CCc2c(C)nn(-c3ccc(N4CCCCC4)nn3)c2C)c1	-3%	-7%	-2%	124%	51*	48*
c1ccc2nc(N3CCCC3)c(N3CCCC3)nc2c1	-6%	112%	12%	-7%	20	-2
CN(C(=O)c1ccc(C#N)cc1)c1nnc(-c2ccccn2)s1	10%	-3%	-12%	5%	20	14
S=c1[nH]nc(COc2ccccc2)n1/N=C/C=C/c1ccccc1	-23%	17%[2.32 µM]	-6%	-5%	-6	-3
O=C(NCCSC1CCCCC1)c1ccccc1	-2%	14%	3%	-19%	63*	30*
Cc1cc(C)c(C(=O)COC(=O)c2cccc(S(=O)(=O)NCc3ccccc3)c2)cc1C	15%	4%	u	-32%	11	23*
O=C(CSc1nnc(CNC(=O)c2ccco2)o1)c1ccccc1	-4%	-5%	-2%	-32%	31	-3
Cc1ccccc1Nc1c(-c2cccnc2)nc2cccc(C)n12	3%	-4%	2%	33%	-10	2
CCCOc1ncnc2c1[nH]c1ccc(C)cc12	-2%	-4%	-4%	-4%	108*	45*
CC1=C(C#N)C(=O)NC(C)(C)C1	3%	-3%	-4%	-2%	-6	-3
O=C(c1cccs1)N1CCN(C(=O)c2ccco2)c2ccccc2C1	-1%	-2%	-1%	-7%	-10	-4
Cc1ccc(-n2c(=S)[nH]c3c(oc4ccccc43)c2=O)cc1C	17%	47%[11.6 µM]	-2%	-33%	27*	13*
Nc1ccccc1SCc1ccccc1Cl	-1%	-6%	0%	-18%	56*	25*
COc1ccc(NC(=O)N2CCc3ccccc32)cc1	-15%	-10%	-8%	-20%	38	29*
O=C1NC(=S)SC1=Cc1cc(Br)ccc1O	x	11%	x	x	x	x
CN(Cc1ccccc1C#N)S(=O)(=O)c1cccs1	-3%	4%	-10%	-17%	34	7
Cc1csc(NC(=O)c2ccc(C)o2)n1	-17%	-10%	1%	-13%	+	59*
Cc1ccc2oc(=O)n(CC(=O)O)c2c1	23%	2%	u	-5%	-8	-1
CC(c1ccccc1)C1NC(C(=O)O)CS1 (centres undefined)	-3%	2%	-13%	-17%	10	8
CCCc1cc(C(=O)Cc2nc3ccccc3s2)c(O)cc1O	5%	80%	-4%	-40%	24	12
